Read-out in assay [1]: Intercellular Adhesion Molecule 1 (ICAM1), ICAM1 (gene 3383)
Nature of the assay: BSK_hDFCGF_ICAM1: BioMAP Diversity Plus: hDFCGF Assay for Intercellular Adhesion Molecule 1 (ICAM1) Biomarker Activity (AID 2284287). The following applies: primary human foreskin fibroblasts. The procedure, abridged: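 ICAM-1 ELISA readout 24 h after dosing, DMSO as baseline, in human dermal foreskin fibroblast cultures. Cytotoxicity checked in parallel wells by SRB staining (0.1% SRB, 10% TCA fixation, 560 nm).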

Read-out in the next assay: CD40, CD40 (gene 958)
Briefly: BSK_IMphg_CD40: BioMAP Diversity Plus: IMphg Assay for CD40 Biomarker Activity (AID 2284288). Particulars: primary human endothelial cells with macrophages. The procedure, abridged:
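ELISA read-out of cell-surface CD40 at 24 h in human venular endothelial cell/macrophage co-cultures. Activity fitted in the positive direction against DMSO; parallel SRB staining (560 nm) gauges overt cytotoxicity.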

Read-out in assay [2]: TIMP metallopeptidase inhibitor 2 (TIMP2), TIMP2 (gene 7077)
Nature of the assay: BSK_hDFCGF_TIMP2: BioMAP Diversity Plus: hDFCGF Assay for TIMP metallopeptidase inhibitor 2 (TIMP2) Biomarker Activity (AID 2284289). Particulars: primary human foreskin fibroblasts. The procedure, abridged:
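Primary human foreskin fibroblasts in the hDFCGF system, dosed for 24 h; TIMP-2 level measured by ELISA, fitted in the positive direction against DMSO; cytotoxicity checked in parallel by sulforhodamine B total protein staining.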

Read-out in assay [3]: Interleukin-1 alpha (IL1a), IL1A (gene 3552)
Nature of the assay: BSK_IMphg_IL1a: BioMAP Diversity Plus: IMphg Assay for Interleukin-1 alpha (IL1a) Biomarker Activity (AID 2284290). Particulars: primary human endothelial cells with macrophages. The procedure, abridged:
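IL-1α is quantified by ELISA at 24 h in the endothelial/macrophage IMphg co-culture, with gain of signal fitted relative to DMSO. Parallel SRB total-protein staining flags overt toxicity.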

Read-out in assay [4]: E-selectin (Homo sapiens) (UniProt P16581)
Briefly: BSK_IMphg_ESelectin: BioMAP Diversity Plus: IMphg Assay for Eselectin Biomarker Activity (AID 2284291). Particulars: primary human endothelial cells with macrophages. The procedure, abridged:
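Analysed against DMSO baseline in the positive fitting direction, this endpoint is an ELISA read of E-selectin. It comes from human venular endothelial cells co-cultured with macrophages, sampled 24 h post-dose.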

Assay [5] is described as follows: BSK_IMphg_SRB: Viability Assessment in the BioMAP Diversity Plus: IMphg Assay (AID 2284292).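 Note: measured one day after compound addition.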 Particulars: primary human endothelial cells with macrophages. The procedure, abridged:
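SRB viability endpoint: cultures of human endothelial cells plus macrophages fixed with 10% TCA, stained with 0.1% SRB, read at 560 nm 24 h post-dosing. Only gain-of-signal fitted, relative to DMSO.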

Read-out in assay [6]: Macrophage colony-stimulating factor (MCSF), CSF1 (gene 1435)
Briefly: BSK_IMphg_MCSF: BioMAP Diversity Plus: IMphg Assay for Macrophage colony-stimulating factor (MCSF) Biomarker Activity (AID 2284293). Particulars: primary human endothelial cells with macrophages. The method in brief:
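M-CSF was measured by ELISA in human venular endothelial cell/macrophage co-cultures dosed for 24 hours. Sulforhodamine B staining of parallel cultures assessed cytotoxicity; data fitted against DMSO baseline.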

Read-out in assay [7]: Interleukin-10 (IL10), IL10 (gene 3586)
Nature of the assay: BSK_IMphg_IL10: BioMAP Diversity Plus: IMphg Assay for Interleukin-10 (IL10) Biomarker Activity (AID 2284294). The following applies: primary human endothelial cells with macrophages. The method in brief: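 IL-10 read by ELISA after 24 h chemical exposure of primary human venular endothelial cell/macrophage cocultures, with DMSO as baseline. Parallel SRB staining (560 nm) gauged overt cytotoxicity.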

Assay [8] can be described thus: BSK_IMphg_SRB.Mphg: Macrophage Viability Assessment in the BioMAP Diversity Plus: IMphg Assay (AID 2284295). Particulars: primary human endothelial cells with macrophages. The procedure, abridged:
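Cytotoxicity read-out: parallel cultures fixed with 10% TCA, stained with 0.1% sulforhodamine B, read at 560 nm. System combines venular endothelium and macrophages; sampled 24 h post-dosing, fitted positively relative to DMSO control.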

Read-out in assay [9]: Thrombomodulin, THBD (gene 7056)
Nature of the assay: BSK_LPS_Thrombomodulin: BioMAP Diversity Plus: LPS Assay for Thrombomodulin Biomarker Activity (AID 2284296). The following applies: primary human HUVEC with PBMC. The method in brief:
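Thrombomodulin on the surface of LPS-activated endothelial/PBMC co-cultures was quantified by ELISA at 24 hours post-dosing, with DMSO as baseline. Parallel SRB total-protein staining flagged overt cytotoxicity.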

Some structures have more than one record in an assay (separate samples or runs), and their calls can disagree. Active and inactive are the calls of the source. Rule for the calls: active = hit-call score of the fitted dose curve at least 0.9, where 1 is the maximum; inactive = score below 0.9.

E-selectin (Homo sapiens), sequence (P16581 whole entry, looked up): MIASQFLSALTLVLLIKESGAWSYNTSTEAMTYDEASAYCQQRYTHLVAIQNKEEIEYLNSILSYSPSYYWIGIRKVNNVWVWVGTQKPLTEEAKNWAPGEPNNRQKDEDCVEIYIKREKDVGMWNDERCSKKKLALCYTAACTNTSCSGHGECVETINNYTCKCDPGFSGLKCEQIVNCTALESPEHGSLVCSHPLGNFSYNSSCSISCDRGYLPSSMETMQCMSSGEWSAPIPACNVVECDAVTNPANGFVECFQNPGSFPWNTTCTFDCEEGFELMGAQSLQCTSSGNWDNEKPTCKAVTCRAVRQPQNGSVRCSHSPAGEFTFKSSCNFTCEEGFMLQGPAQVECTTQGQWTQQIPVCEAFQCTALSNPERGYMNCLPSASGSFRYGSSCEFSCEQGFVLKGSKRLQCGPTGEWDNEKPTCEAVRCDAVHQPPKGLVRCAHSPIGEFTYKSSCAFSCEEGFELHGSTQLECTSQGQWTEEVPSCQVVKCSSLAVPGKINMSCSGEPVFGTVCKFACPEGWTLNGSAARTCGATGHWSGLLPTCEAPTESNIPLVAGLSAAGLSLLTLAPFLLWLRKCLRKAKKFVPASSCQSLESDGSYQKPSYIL

Take `NC(=O)C(F)(F)C(F)(F)C(F)(F)C(F)(F)F`: the outcome was “inactive” in [1]; “inactive” in the assay with CD40, CD40 (gene 958); “inactive” in assay [2]; “inactive” in assay [3]; “inactive” in assay [4]; “inactive” in assay [5]. Further, the outcome in [6], in assay [7], in [8] and in assay [9] was inactive.
`FC(F)(F)C(F)(F)C(F)(F)C(F)(F)C(F)(F)C(F)(F)CC1CO1` (centres undefined): the outcome is “inactive” in [1]; “inactive” in the assay with CD40, CD40 (gene 958); “inactive” in assay [2]; “inactive” in [3]; “inactive” in assay [4]; “inactive” in assay [5]. In addition, the outcome in [6], in assay [7], in [8] and in [9] was inactive.
For the compound `FC(F)(F)C(F)(F)C(F)(F)C(F)(F)CCI`, the outcome is “inactive” in assay [1]; “inactive” with CD40, CD40 (gene 958); “inactive” in assay [2]; “inactive” in assay [3]; “inactive” in [4]; “inactive” in [5]. Besides, the result in assay [6], in [7], in [8] and in [9] was inactive.
Consider `FC(F)(F)C(F)(F)C(F)(F)C(F)(F)C(F)(F)C(F)(F)C(F)(F)Br`, for which the outcome in assay [1] was “inactive”; with CD40, CD40 (gene 958), “inactive”; in assay [2], “inactive”; in assay [3] it was “inactive”; in [4], “inactive”; in assay [5], “inactive”. The result in [6], in assay [7], in assay [8] and in assay [9] was inactive.
For `O=C(O)C(F)(OC(F)(F)C(F)(OC(F)(F)C(F)(F)C(F)(F)F)C(F)(F)F)C(F)(F)F` (centres undefined), the outcome in assay [1] was “inactive”; with CD40, CD40 (gene 958), “inactive”; in [2], “inactive”; in assay [3], “inactive”; in [4], “inactive”; in [5], “inactive”. Moreover, the result in [6], in [7], in assay [8] and in assay [9] was inactive.
As for `FC(F)(F)C(F)(F)CNCC(F)(F)C(F)(F)F`, the outcome was “inactive” in assay [1]; “inactive” in the assay with CD40, CD40 (gene 958); “inactive” in assay [2]; “inactive” in assay [3]; “inactive” in assay [4]; “inactive” in assay [5]. In addition, the result in [6], in assay [7], in assay [8] and in assay [9] was inactive. The concentration at half-maximal activity (AC50) in assay [9] was 227 nM (active).
`CCCCC(CC)COP(=O)(O)OCC(CC)CCCC` (centres undefined): the result in assay [1], in assay [2] and in [9] was inactive.
With `FC(F)(F)C(F)(F)C(F)(F)C(F)(F)C(F)(F)C(F)(F)C(F)(F)I`, the outcome is “inactive” in [1]; “inactive” with CD40, CD40 (gene 958); “inactive” in assay [2]; “inactive” in assay [3]; “inactive” in [4]; “inactive” in [5]. Moreover, the result in assay [6], in assay [7], in [8] and in assay [9] was inactive.
`OCC(F)(F)C(F)(F)C(F)(F)C(F)F`: the outcome in [1] was “inactive”; with CD40, CD40 (gene 958), “inactive”; in assay [2] it was “inactive”; in [3] it was “inactive”; in assay [4], “inactive”; in assay [5] it was “inactive”. Moreover, the outcome in assay [6], in assay [7], in assay [8] and in assay [9] was inactive.
`O=C(O)C(F)(F)C(F)(F)F`: the outcome is “inactive” in assay [1]; “inactive” with CD40, CD40 (gene 958); “inactive” in [2]; “inactive” in [3]; “inactive” in assay [4]; “inactive” in assay [5]. In addition, the result in assay [6], in assay [7], in assay [8] and in [9] was inactive.
Consider `FC1CC(F)(F)C(F)(F)C1(F)F` (centres undefined), for which the outcome in [1] was “inactive”; with CD40, CD40 (gene 958), “inactive”; in assay [2] it was “inactive”; in assay [3] it was “inactive”; in assay [4] it was “inactive”; in assay [5], “inactive”. For the same compound, the outcome in assay [6], in assay [7], in assay [8] and in [9] was inactive.
Turning to `C=C(C)C(=O)OCC(F)(F)C(F)(F)C(F)(F)F`, the outcome was “inactive” in assay [1]; “inactive” with CD40, CD40 (gene 958); “inactive” in assay [2]; “inactive” in [3]; “inactive” in assay [4]; “inactive” in assay [5]. The outcome in [6], in [7], in assay [8] and in assay [9] was inactive.
`FC(F)(F)C(F)(F)C(F)(F)C(F)(F)C(F)(F)C(F)(F)C(F)(F)C(F)(F)F`: the outcome in assay [1] is “inactive”; with CD40, CD40 (gene 958), “inactive”; in [2], “inactive”; in [3] it was “inactive”; in assay [4], “inactive”; in assay [5], “inactive”. Also, the outcome in [6], in assay [7], in assay [8] and in assay [9] was inactive.
On to `O=C(O)C(F)(F)C(F)(F)C(F)(F)C(F)(F)C(F)(F)C(F)(F)C(F)(F)C(F)(F)C(F)(F)C(F)(F)C(F)(F)C(F)(F)C(F)(F)F`, for which the outcome is “inactive” in assay [1]; “inactive” with CD40, CD40 (gene 958); “inactive” in [2]; “inactive” in assay [3]; “inactive” in [4]; “inactive” in [5]. Also, the outcome in assay [6], in assay [7], in assay [8] and in assay [9] was inactive.
On to `FC(F)(F)C(F)(F)C(F)(F)C(F)(F)C(F)(F)CCI`, for which the outcome is “inactive” in [1]; “inactive” with CD40, CD40 (gene 958); “inactive” in assay [2]; “inactive” in [3]; “inactive” in [4]; “inactive” in [5]. Besides, the result in assay [6], in assay [7], in assay [8] and in assay [9] was inactive.

Source of the values: PubChem BioAssay (EPA / NIEHS).
